GLS inh – qHTS for Inhibitors of Glutaminase (GLS). GLS enzymatic activity, qHTS titration. Potency, µM (series often up to 45.5 µM), inactives show at the highest dose activity change, negative = inhibition, most hits filed as inhibitors. hit rate 0.21% among 410,000. AID 624170, 2012; also: potency is read from the fitted curve at half-maximal effect
Target sequence (O94925 whole entry, looked up): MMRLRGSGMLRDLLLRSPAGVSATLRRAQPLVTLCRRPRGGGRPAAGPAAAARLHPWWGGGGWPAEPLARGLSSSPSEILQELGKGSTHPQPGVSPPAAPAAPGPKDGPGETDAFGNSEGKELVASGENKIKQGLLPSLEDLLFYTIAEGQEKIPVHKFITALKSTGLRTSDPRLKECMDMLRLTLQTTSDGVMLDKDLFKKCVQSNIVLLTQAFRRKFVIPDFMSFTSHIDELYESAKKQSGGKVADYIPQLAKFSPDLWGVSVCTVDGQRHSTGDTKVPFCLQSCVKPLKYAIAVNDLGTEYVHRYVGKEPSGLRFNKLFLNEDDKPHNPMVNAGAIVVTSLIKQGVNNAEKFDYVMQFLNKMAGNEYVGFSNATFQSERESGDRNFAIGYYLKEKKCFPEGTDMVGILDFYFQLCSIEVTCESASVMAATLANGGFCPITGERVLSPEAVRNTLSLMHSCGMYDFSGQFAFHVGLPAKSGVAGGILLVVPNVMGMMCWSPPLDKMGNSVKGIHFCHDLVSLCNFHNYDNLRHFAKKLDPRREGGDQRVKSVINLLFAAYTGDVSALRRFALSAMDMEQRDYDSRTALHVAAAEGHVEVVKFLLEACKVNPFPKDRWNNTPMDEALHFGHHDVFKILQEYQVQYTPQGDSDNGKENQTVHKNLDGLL
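Human kidney-isoform GLS in 45 mM KH2PO4 pH 8.2, 0.02% Tween-20, with compound, started with 1mM L-Glutamine (added stock). Glutamate oxidase/HRP/Amplex red coupled fluorescence read at start and after 30 min at RT.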
GCN5L2 inh – qHTS Assay for Inhibitors of GCN5L2 | Potency, µM (top dose mostly 58.9 µM), without a hit: top-dose activity change, negative = inhibition, most hits filed as inhibitors | AID 504327, 2011 | Histone acetyltransferase KAT2A (Homo sapiens), Q92830 | GCN5L2 HAT assay, ThioGlo1 CoA-SH fluorescence | hit rate 0.21% among 390,000; also: potency is read from the fitted curve at half-maximal effect
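Enzyme at 20nM final was mixed with library compounds for 15 min at room temperature. Peptide H3(1-25) at 75uM, acetyl-CoA at 70uM and ThioGlo1 at 50uM were then added. Plates were read immediately and after 20 min (Ex340nm/Em540nm).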
PLK1 PBD block – qHTS for Inhibitors of PLK1-PDB (polo-like kinase 1 - polo-box domain): Primary Screen. hit rate 2.8% among 360,000. Serine/threonine-protein kinase PLK1 (Homo sapiens), P53350. Potency, µM, for inactives: max response, negative = inhibition, hits mostly inhibitors. Plk1 PBD binding of FITC phosphopeptide, fluorescence polarization; also: potency is read from the fitted curve at half-maximal effect; series mostly up to about 57 µM; nearly all actives have a fitted effect of over 65% in size
PI4K2A inh – qHTS for small molecular inhibitors of PI4K2A; Phosphatidylinositol 4-kinase type 2-alpha (Homo sapiens), Q9BTU6; purified PI4K2A, ADP-Glo luminescence, 1 h; stronger effect = lower value; activity change, negative = inhibition, % at 76.9 µM; hit rate 0.13% among 420,000; in the data active = activity change below about -50%; inconclusive = mostly about -30% to -49%;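 also: -100% = wells without enzyme as full effect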
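Compounds are screened against recombinant PI4K2A using PI as substrate and ATP, the latter dispensed at 300 microM. Reactions run one hour at ambient temperature before ADP-Glo detection; full inhibition defined by wells lacking enzyme.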
VDR inh – Inhibitors of the vitamin D receptor (VDR): qHTS; VDR-SRC2-3 peptide fluorescence polarization, 2 h; Vitamin D3 receptor (Homo sapiens), P11473; hit rate 0.93% among 400,000; Potency, µM, without a hit: max response, negative = inhibition, hits mostly inhibitors; also: potency is read from the fitted curve at half-maximal effect
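The screen uses fluorescence polarization to detect compounds that interfere with recruitment of the SRC2-3 coactivator peptide to VDR; plates are read after 2 h at room temperature.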
Starred values were filed as active, the others as inactive; [ ] = another dose, or the depositor's remark. Shown are actives, neighbours in structure and some others; about 3.1% of the full set was active somewhere. Unless noted, calls follow the shape of the dose curve; as a rule, active = well fitted curve in the direction sought with a large enough effect; inconclusive = small, poorly fitted or top-dose-only effect, or another doubt; inactive = no such curve, though single readings can be large; an effect the other way counts as inactive or inconclusive. Unless noted, % is scaled to controls: 0 for no effect and ±100 for the full control effect.

Screening N#Cc1c(NC(=S)NC(=O)c2ccccc2)sc2c1CCCC2 returned GLS inh 12%, GCN5L2 inh 2%, PLK1 PBD block inconclusive, PI4K2A inh -1 and VDR inh inconclusive.
CC(C(=O)C12CC3CC(CC(C3)C1)C2)N1CCOCC1 (stereo unspecified) was read as GLS inh -9%, GCN5L2 inh inconclusive, PLK1 PBD block 21µM*, PI4K2A inh 0 and VDR inh inconclusive.
`C=CC[C@@]1(c2ccc(Br)cc2OC)Oc2ccccc2-c2nccnc21` gave PI4K2A inh 4.
Screening CCOC(=O)Cc1csc(-n2sc3ccccc3c2=O)n1 returned GLS inh inconclusive, GCN5L2 inh -16%[0.501 µM], PLK1 PBD block 3µM*, PI4K2A inh -11 and VDR inh 16µM*.
For O=C(CS(=O)c1ccc(C(F)(F)F)cc1[N+](=O)[O-])Oc1ccc(Cl)cc1 (stereo unspecified) the results were GLS inh 15%, GCN5L2 inh -7%, PLK1 PBD block 13µM*, PI4K2A inh -11 and VDR inh 50µM*.
For COc1ccc(/C=N\N=C2/SC(CC(=O)O)C(=O)N2c2ccc(O)cc2)cc1OC (stereo unspecified) the results were GLS inh 7%, GCN5L2 inh 21%, PLK1 PBD block -2%, PI4K2A inh 3 and VDR inh -9%.
`O=C(COC(=O)CCc1nc2ccccc2c(=O)[nH]1)Nc1ccc(Cl)cn1` gave GLS inh 34%, GCN5L2 inh -9%, PLK1 PBD block 15µM*, PI4K2A inh 1 and VDR inh inconclusive.
Screening Cc1ccccc1OCCCN1CCCC1 returned GLS inh -9%, GCN5L2 inh -6%, PLK1 PBD block -5%, PI4K2A inh 7 and VDR inh 0%.
For COc1ccc(Cl)cc1-c1n[nH]c(=S)n1C1CCCCC1 the results were GLS inh 4µM*, GCN5L2 inh -4%, PLK1 PBD block -2%, PI4K2A inh 0 and VDR inh -5%.
`Cc1ccc(-c2nc(CS(=O)CC(=O)NC3CCCCC3)c(C)o2)cc1` (stereo unspecified) gave GLS inh -12%, GCN5L2 inh -5%, PLK1 PBD block -16%, PI4K2A inh 5 and VDR inh 0%.
`C=CCOC(=O)c1[nH]c2c(c1C)C(=O)CC(c1ccco1)C2` (stereo unspecified) gave GLS inh 21%, GCN5L2 inh -8%, PLK1 PBD block inconclusive, PI4K2A inh -9 and VDR inh 79µM*.
CCCNC(=O)CSc1nnc(-c2ccco2)n1C was read as GLS inh inconclusive, GCN5L2 inh -6%, PLK1 PBD block 2.7µM*, PI4K2A inh 0 and VDR inh -15%.
For N#Cc1cccc(-c2nc(Nc3ccncc3)c3ccccc3n2)c1 the results were GCN5L2 inh -11% and VDR inh 120%.
OC(COCC1COc2ccccc2O1)CN1CCCCC1 (stereo unspecified) was read as GLS inh 5%, GCN5L2 inh 2%, PLK1 PBD block 30µM*, PI4K2A inh -8 and VDR inh -9%.
Screening Cc1cccc(N2C(=O)CC(Sc3nnc(C)s3)C2=O)c1 (stereo unspecified) returned GLS inh -4%, GCN5L2 inh -3%, PLK1 PBD block 30µM*, PI4K2A inh 6 and VDR inh -18%.
`CN(C)c1ccc(-c2ccc3ncnc(-n4ccnc4)c3c2)cc1` gave GCN5L2 inh 25µM* and VDR inh 16µM*.
CCSc1nc(=S)cc(C)[nH]1 was read as GLS inh -12%, GCN5L2 inh 5%, PLK1 PBD block 27µM*, PI4K2A inh -8 and VDR inh 79µM*.
Screening COCc1cc(C)nc2sc3c(c12)NC(c1ccc(O)cc1)N(c1ccc(C)cc1)C3=O (stereo unspecified) returned GLS inh 7%, GCN5L2 inh -9%, PI4K2A inh 1 and VDR inh 3%.
`C[C@@H]1O[C@H](O[C@@H]2C(O)[C@H](O)[C@@H](CO)O[C@H]2Oc2cc(O)c3c(=O)cc(-c4ccc(O)cc4)oc3c2)[C@H](O)[C@H](O)[C@H]1O` (stereo partly specified) gave GCN5L2 inh 0% and VDR inh -1%.
Screening Cc1ccc(-c2[nH]c3c(c2-c2c(-n4cccc4)n(C)c(=O)[nH]c2=O)c(=O)[nH]c(=O)n3C)cc1 returned GLS inh inconclusive, GCN5L2 inh -22%, PI4K2A inh -5 and VDR inh 2%.
Screening O=C(OC12CCCN(C1)/C(=C/c1cccc(Cl)c1)C2)c1ccco1 (stereo unspecified) returned PI4K2A inh 2.
Screening N#Cc1ccc(Oc2c(Cl)cncc2Cl)cc1 returned GLS inh 9%, GCN5L2 inh -5%, PLK1 PBD block 1%, PI4K2A inh 4 and VDR inh 7%.
Screening Oc1ccccc1N1CCN(c2ccc3ccccc3n2)CC1 returned GLS inh 10µM*, GCN5L2 inh -10%, PLK1 PBD block -8%, PI4K2A inh -1 and VDR inh -21%.
`CCCC[C@H](CCCc1ccc(F)cc1)CCC(=O)N(c1ccccc1)c1ccccc1` gave PI4K2A inh -2.
For S=c1[nH]nc(-c2ccc(Br)cc2)n1Cc1ccccc1 the results were GLS inh inconclusive, GCN5L2 inh -5%, PLK1 PBD block 12µM*, PI4K2A inh 3 and VDR inh inconclusive.
For COc1ccc(OCC2c3cc(OC)c(OC)cc3CCN2C(=O)C(C)C)cc1 (stereo unspecified) the results were GLS inh 4%, GCN5L2 inh -7%, PLK1 PBD block 27µM*, PI4K2A inh 1 and VDR inh -17%.
For CCN(CC)C(=O)CC[C@H]1CC[C@]2(CCCN(C(=O)c3ccc4ccccc4n3)C2)O1 the results were PI4K2A inh -2.
For COc1ccc(OC)c(S(=O)(=O)n2c(CN3CCOCC3)nc3ccccc32)c1 the results were PI4K2A inh 3.

High-throughput results: PubChem, National Center for Advancing Translational Sciences (NCATS)
